Measured values reported in the supplement of paper PMC10981050.
Values joined by “and” are separate entries in the source; they are usually repeats but may differ in a detail not shown here. Identical values can stand only once. Counter-ions that a name gives are not always drawn.

Test system: K562
Experiment: cell viability relative to vehicle control; higher = less cytotoxic
Details: 10 µM; SRSF2 genotype: SRSF2 P95H/wt
How it was run: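 Four leukaemia lines, as CRISPR-edited mutant clones and isogenic wild-type clones, were tested against Selleck bioactive, kinase and epigenetic probe libraries after removal of identity-inconsistent compounds. Cells were exposed to a single 10 µM dose for 48 h, and CellTiter-Glo luminescence was then read. Viability was calculated relative to the on-plate vehicle control.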

SMILES	cell viability
C/C(=C\c1csc(C)n1)[C@@H]1C[C@@H]2O[C@@H]2CCC[C@H](C)[C@H](O)[C@@H](C)C(=O)C(C)(C)[C@@H](O)CC(=O)O1 [Epothilone A]	22.5% and 33%
C[C@]12C=CC(=O)C=C1CC[C@@H]1[C@@H]2CC[C@@]2(C)[C@H]1CC[C@]2(C)O [Methandrostenolone]	102% and 107%
C#C[C@]1(O)C=C[C@H]2[C@@H]3CCC4=CC(=O)CC[C@@H]4[C@H]3CC[C@@]21CC [Gestodene]	94.9% and 97.5%
C/C=C\c1cc(OC)c(OC)cc1OC [Beta-Asarone]	106% and 104%
Cc1c(N)nc(C(CC(N)=O)NCC(N)C(N)=O)nc1C(=O)NC(C(=O)NC(C)C(O)C(C)C(=O)NC(C(=O)NCCc1nc(-c2nc(C(=O)NCCC[S+](C)C)cs2)cs1)C(C)O)C(O[C@@H]1O[C@@H](CO)[C@@H](O)[C@H](O)[C@@H]1O[C@H]1O[C@H](CO)[C@@H](O)[C@H](OC(N)=O)[C@@H]1O)c1cnc[nH]1 (stereo not given in full) [Bleomycin sulfate]	95.9% and 107%
Cc1cccc(C(C)c2c[nH]cn2)c1C (stereo not given) [Medetomidine HCl]	97.2% and 99.8%
CCC1(c2ccc(N)cc2)CCC(=O)NC1=O (stereo not given) [Aminoglutethimide (Cytadren)]	98.1% and 103%
COc1cc2c(cc1O)CC1NCCc3cc(OC)c(O)c-2c31 (stereo not given) [Norisoboldine]	108% and 103%
Cc1cccc(Cc2c[nH]cn2)c1C [Detomidine HCl]	96.3% and 104%
COC1=C[C@@H]2[C@@H]3Cc4ccc(OC)c(O)c4[C@]2(CCN3C)CC1=O [Sinomenine hydrochloride]	104% and 105%
CC(C)=CCCC(C)(O)C1CCC2(C)C1C(O)CC1C3(C)CCC(O)C(C)(C)C3C(OC3OC(CO)C(O)C(O)C3O)CC12C [(20R)-Ginsenoside Rh1]	101% and 98.6%
CN(C)C(=O)Oc1ccc[n+](C)c1 [Pyridostigmine Bromide (Mestinon)]	93.7% and 96.7%
C=CC1CN2CCC1CC2C(O)c1ccnc2ccccc12 (stereo not given) [Cinchonine.cdx]	98.1% and 107%
CC[C@@H]1CN2CC[C@@]3(C(=O)Nc4ccccc43)[C@@H]2C[C@@H]1/C(=C\OC)C(=O)OC [Corynoxine]	95.5% and 98.3%
C[C@@]12C[C@@H](c3ccoc3)OC(=O)[C@@H]1CC[C@]1(C)[C@H]2[C@@H]2C=C[C@@]1(O)C(=O)O2 [Columbin]	104% and 96.4%
Nc1nc(N)nc(N)n1 [Melamine]	93% and 95.7%
O=C(/C=C/c1ccccc1)OC[C@H]1O[C@@H](O[C@@H]2OC=C[C@H]3[C@H](O)[C@@H]4O[C@]4(CO)[C@@H]23)[C@H](O)[C@@H](O)[C@@H]1O [Picroside I]	99.3% and 101%
Cc1cccc(C)c1NC1=NCCCS1 [Xylazine HCl]	101% and 85.1%

SMILES	cell viability
c1ccc2c(c1)[I+]c1ccccc1-2 [Diphenyleneiodonium chloride (DPI)]	25.4% and 25.3%
CC(=O)OC12COC1CC(O)C1(C)C(=O)C(O)C3=C(C)C(O)CC(O)(C(OC(=O)c4ccccc4)C21)C3(C)C (stereo not given) [10-DAB (10-Deacetylbaccatin)]	103% and 110%
COC(=O)C[C@](O)(CCC(C)(C)O)C(=O)O[C@@H]1C(OC)=C[C@]23CCCN2CCc2cc4c(cc2[C@H]13)OCO4 [Harringtonine]	12.3% and 17.8%
c1c2c(cc3c1OCO3)-c1cc3ccc4c(c3c[n+]1CC2)OCO4 [Coptisine chloride]	83.7% and 89.7%
O=S(=O)(CC1CS1)c1ccc(Oc2ccccc2)cc1 (stereo not given)	88.7% and 98.8%
CC(NC(C)(C)C)C(=O)c1cccc(Cl)c1 (stereo not given) [Amfebutamone (Bupropion) HCl]	86.7% and 90.3%
O=C1CCC[C@@H]2[C@H]3CCCN4CCC[C@@H](CN12)[C@@H]34 [Matrine ((+)-Matrine)]	94.4% and 112%
C=C[C@H]1CN2CC[C@H]1C[C@H]2[C@H](O)c1ccnc2ccccc12 [Cinchonidine]	87.9% and 96.3%
Cn1cc(C2=C(c3cn(C4CCN(Cc5ccccn5)CC4)c4ccccc34)C(=O)NC2=O)c2ccccc21	91.5% and 86.9%
O=C(O)CNC(=O)c1c(O)c2ccccc2n(Cc2ccccc2)c1=O	95.1% and 95.2%
O=c1[nH]c2ccc(Cl)cc2c(N[C@@H]2CN3CCC2CC3)c1-c1nc2ccccc2[nH]1	2.58% and 2.45%
NCC(O)c1ccc(O)cc1 (racemic) [(+,-)-Octopamine HCl]	91.4% and 95.7%
C=C1[C@H]2C[C@@]3([C@@H]1O)[C@@H](CC2=O)[C@]12[C@@H]4C[C@H]3[C@H]1N(CC)C[C@]4(C)CC[C@@H]2O [Songorine]	96.8% and 99.6%
COc1cc2c(cc1OC)[C@@H](Cc1ccc(O)c(Oc3cc4c(cc3OC)CCN(C)[C@@H]4Cc3ccc(O)cc3)c1)N(C)CC2.[O-][Cl+3]([O-])([O-])O [Liensinine perchlorate]	76.2% and 65.4%
CC(=O)O[C@H]1C(=O)[C@@]2(C)[C@H]([C@H](OC(=O)c3ccccc3)[C@]3(O)C[C@H](O)C(C)=C1C3(C)C)[C@]1(OC(C)=O)CO[C@@H]1C[C@@H]2O	93.5% and 95%
CC(C)[C@]12O[C@H]1[C@@H]1O[C@]13[C@]1(O[C@H]1C[C@H]1C4=C(CC[C@@]13C)C(=O)OC4)[C@@H]2O [Triptolide]	5.55% and 15%
CC1=C[C@]23C(=O)[C@@H](C=C(CO)[C@@H](O)[C@]2(O)[C@H]1O)[C@H]1[C@@H](C[C@H]3C)C1(C)C [Ingenol]	113% and 98.6%
